# KCNQ2 pot – enhances the rat KCNQ2 potassium channel. O88943. CHO-K1 KCNQ2, FluxOR thallium flux fluorescence; stronger effect = higher value. B-score at 10 µM. 310,000 tested, 0.54% active. AID 2239;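 active = fluorescence ratio B-score at least 3 SD of library B-scores, with initial fluorescence B-score within 3 of them, cut at about 5.3 in these data; same plate scores as AID 2156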;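 also: B-score of peak minus minimum over baseline fluorescence ratio after K+ and Tl+ stimulus; positive B-score means potentiation of KCNQ2 with more thallium influx and brighter signal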
# Target sequence (O88943 whole entry, looked up): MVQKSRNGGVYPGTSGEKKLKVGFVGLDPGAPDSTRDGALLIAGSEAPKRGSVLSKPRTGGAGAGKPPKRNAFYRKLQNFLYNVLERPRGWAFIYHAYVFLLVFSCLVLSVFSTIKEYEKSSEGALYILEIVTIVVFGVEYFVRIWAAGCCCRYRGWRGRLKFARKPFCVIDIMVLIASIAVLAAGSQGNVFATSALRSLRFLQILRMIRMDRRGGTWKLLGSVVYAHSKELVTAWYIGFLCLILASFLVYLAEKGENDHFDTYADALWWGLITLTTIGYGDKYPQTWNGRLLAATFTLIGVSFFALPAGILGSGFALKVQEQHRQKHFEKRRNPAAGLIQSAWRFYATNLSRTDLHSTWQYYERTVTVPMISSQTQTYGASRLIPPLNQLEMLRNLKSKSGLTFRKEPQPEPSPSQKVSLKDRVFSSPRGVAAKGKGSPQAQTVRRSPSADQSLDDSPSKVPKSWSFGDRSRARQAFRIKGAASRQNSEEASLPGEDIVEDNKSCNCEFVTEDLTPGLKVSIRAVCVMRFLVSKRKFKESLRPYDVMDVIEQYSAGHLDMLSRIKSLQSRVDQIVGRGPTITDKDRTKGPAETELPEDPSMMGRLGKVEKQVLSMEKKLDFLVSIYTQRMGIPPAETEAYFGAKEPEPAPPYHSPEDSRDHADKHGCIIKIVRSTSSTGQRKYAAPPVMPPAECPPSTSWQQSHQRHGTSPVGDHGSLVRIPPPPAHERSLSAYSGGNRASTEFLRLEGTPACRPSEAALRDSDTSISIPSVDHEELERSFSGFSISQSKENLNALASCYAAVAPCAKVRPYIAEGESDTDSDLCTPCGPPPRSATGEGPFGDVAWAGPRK
# KCNQ2 inh – blocks the rat KCNQ2 potassium channel; B-score at 10 µM; 310,000 tested, 1.1% active; CHO-K1 KCNQ2, FluxOR thallium flux, 20 min; stronger effect = lower value; O88943;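 active = fluorescence ratio B-score at most minus 3 library SDs, with starting brightness B-score within 2 library SDs, cut at about -5.5 in these data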
# Kir21 conf inh – confirmation of mouse Kir2.1 potassium channel inhibitors; AID 2032; shares compounds with KCNQ2 pot; Tl flux remaining, % of negative control (stronger effect = lower value), % at 10 µM; 2,300 tested, 41% active; Kir2.1-expressing cells, FluxOR thallium flux fluorescence; stronger effect = lower value;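 active = Primary-screen hit whose thallium flux fell at least 3 control SD below untreated wells in both duplicates, with normal baseline fluorescence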;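 also: 0% = blank wells without stimulus and 100% = stimulated no-compound controls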
# HEK293 ctr – parental HEK293 activity in Kir2.1 inhibitor counter-screen; shares compounds with KCNQ2 pot; parental HEK293 cells, FluxOR thallium flux fluorescence; 0% = unstimulated blank wells; FluxOR signal as % of negative control (100 = no effect), % at 10 µM; 2,300 tested, 19% active; AID 2105;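 active = dye signal at least 3 control SD above or below untreated wells in both duplicates, raw fluorescence within 3, either direction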;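 also: percent is based on the flux ratio of peak minus minimum fluorescence over baseline F0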
# CHO-K1 ctr – alters thallium flux in parental CHO-K1 cells, KCNQ2 counter-screen; shares compounds with KCNQ2 pot; FluxOR thallium flux fluorescence; zero = vehicle mean+3SD, 100% = vehicle-minus-blank window; activity increase over 3SD of controls, % at 10 µM; 1,200 tested, 43% active; AID 2282;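 active = signal rise of at least 3 SD above the untreated control mean, in both duplicate wells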;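 also: counter screen of KCNQ2 potentiator hits so any rise reflects channel-independent effects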
# KCNQ1 sel pot – human KCNQ1 counter-target activity of KCNQ2 potentiators; 1,200 tested, 28% active; CHO KCNQ1 stable, FluxOR thallium flux fluorescence; beyond 3SD, as % of vehicle-control signal; AID 2283; shares compounds with KCNQ2 pot; activation over 3SD threshold, % at 10 µM;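 active = fluorescence ratio rise of at least 3 SD of vehicle wells above their mean, in both replicate wells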;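 also: 0% = vehicle mean plus 3 SD and 100% = vehicle minus unstimulated blank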
# KCNQ2 pot conf – confirmation of rat KCNQ2 potassium channel potentiators. potentiation, less the hit threshold, % at 10 µM. CHO-KCNQ2 cells, FluxOR thallium flux fluorescence. shares compounds with KCNQ2 pot. 1,200 tested, 68% active;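 active = fluorescence ratio rising 3 SD or more over the vehicle control mean in both replicates, plus primary screen hit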;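 also: peak minus minimum thallium fluorescence divided by baseline after K/Tl stimulus; 0% = vehicle mean plus 3 SD and 100% = vehicle minus unstimulated blank difference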
# Kir21 spec – tests whether KCNQ2 potentiators also affect mouse Kir2.1 | 1,200 tested, 2% active | shares compounds with KCNQ2 pot | HEK293 Kir2.1, FluxOR thallium flux fluorescence | AID 2345 | activity over 3SD threshold, % at 10 µM;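 active = fluorescence ratio rise of at least 3 SD above the vehicle-control mean, seen in both replicates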;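 also: 0% = vehicle mean plus 3 SD and 100% = vehicle minus no-stimulus blank window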
# KCNQ2 W236L pot – potentiates the retigabine-insensitive rat KCNQ2 W236L mutant channel | shares compounds with KCNQ2 pot | CHO KCNQ2-W236L, automated patch clamp current | current increase over 3SD of negative controls (%), stronger effect = higher value, % at 25 µM | 940 tested, 10% active | AID 2558;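 active = current increase at least 3 SD of the untreated controls above them in both duplicate recordings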
# The depositor's hits bear a star; i = inactive; . = no result shown. A selection: hits, their analogues and other compounds. The true share with any hit is near 1.6%.
SMILES,KCNQ2 pot,KCNQ2 inh,Kir21 conf inh,HEK293 ctr,others
Cc1nc(SCC(=O)N2CCCCC2)c2c(C)c(C)sc2n1,7.4*,i,i,i,CHO-K1 ctr=-10;KCNQ1 sel pot=100*;KCNQ2 pot conf=41*;Kir21 spec=-35;KCNQ2 W236L pot=i
COC(=O)c1cc(S(=O)(=O)N2CCN(Cc3ccccc3)CC2)cn1C,.,i,.,.,
COc1cc(/C=N/NC(=O)Cc2ccccc2)ccc1Oc1ccc([N+](=O)[O-])cc1[N+](=O)[O-],0.78,i,.,.,
CC(=O)c1c(N2CCCC2)[nH]c(-c2ccccc2)nc1=S,1.9,i,.,.,
COc1cc(NC(=O)C(Cc2ccccc2)n2cccc2)cc(OC)c1 (configuration not stated),.,i,.,.,
Fc1ccc(C(CCNCc2ccccn2)c2ccc(Cl)cc2)cc1 (configuration not stated),.,i,34%*,i,
COc1cc(C(=O)OCC(=O)NC2CCCC2)cc(NC(=O)c2ccco2)c1OC,11*,i,i,i,CHO-K1 ctr=-9;KCNQ1 sel pot=-9;KCNQ2 pot conf=-15;Kir21 spec=-18
Cc1sc2nc(C(C)C)nc(SCC(=O)N3CCOCC3)c2c1C,12*,i,i,i,CHO-K1 ctr=5.3*;KCNQ1 sel pot=-18;KCNQ2 pot conf=34*;Kir21 spec=-38;KCNQ2 W236L pot=i
Cc1cc(-c2nnc(SCC(=O)Nc3cccc(Cl)c3)n2N)n[nH]1,0.63,i,.,.,
COc1ccc(C(CCNC(C)c2ccccc2)C(C)C)cc1 (configuration not stated),0.56,i,48%*,i,
NC1=NC[C@H](Cc2ccccc2)N1CCCCC1CCCCC1,.,i,32%*,i,
Cc1ccc(CS(=O)(=O)c2ncc(Cl)c(C(=O)Nc3ccc(OC(F)F)cc3)n2)cc1,0.85,i,.,.,
CCCN(CCC)S(=O)(=O)c1ccc(Cl)c([N+](=O)[O-])c1,.,i,.,.,
CN(C)CCCN1c2ccccc2Sc2ccc(C(F)(F)F)cc21,.,i,.,.,
COc1ccccc1N1CCN(/N=C/c2ccc([N+](=O)[O-])cc2)CC1,.,i,.,.,
O=C(NCC(=O)N1CCCC(C(F)(F)F)C1)c1ccc(Oc2ccccc2)cc1 (configuration not stated),1.4,i,.,.,
Cc1ccccc1NC(=O)C(=O)NNC(=O)COc1ccc2ccccc2c1,7*,i,i,248%*,CHO-K1 ctr=-4;KCNQ1 sel pot=-15;KCNQ2 pot conf=20*;Kir21 spec=-21;KCNQ2 W236L pot=i
COc1ccccc1C(=O)NNC(=O)C(=O)NC(C)(C)C,3.8,i,.,.,
COc1ccc(OC)c(NC(=O)C(=S)NC2CCCCC2)c1,0.98,i,.,.,
COc1ccc(OC(=O)CCc2c[nH]c3ccccc23)cc1,0.91,i,.,.,
C/C(=C\C(=O)c1ccccc1)NNC(=O)c1ccc(Cl)cc1,18*,i,i,i,CHO-K1 ctr=-14;KCNQ1 sel pot=-14;KCNQ2 pot conf=-5;Kir21 spec=-45;KCNQ2 W236L pot=i
Cc1cccc(OCCCC(=O)Nc2ccc(S(=O)(=O)Nc3nccs3)cc2)c1C,0.59,i,.,.,
O=C(C1CCCN(S(=O)(=O)c2ccc(F)cc2)C1)N1CCCCCC1 (configuration not stated),.,i,.,.,
CCOC(=O)c1sc(NC(=O)Cc2c(F)cccc2Cl)nc1C,.,i,.,.,
CN1CCN(CC#CC(C)(O)C2CC3C=CC2C3)CC1 (configuration not stated),5.4*,i,i,i,CHO-K1 ctr=-3;KCNQ1 sel pot=-39;KCNQ2 pot conf=-10;Kir21 spec=-37
SMILES,KCNQ2 pot,KCNQ2 inh,Kir21 conf inh,HEK293 ctr,others
C=CCn1c(COc2ccccc2)nnc1SCc1ccc(C#N)cc1,.,i,45%*,69%*,
Cc1ccc(S(=O)(=O)CCC(=O)N2CCN(c3ccc([N+](=O)[O-])cc3)CC2)cc1,.,i,.,.,
COc1cc(/C=N/NC2=NS(=O)(=O)c3ccccc32)cc(OC)c1OC,1.1,i,.,.,
N#Cc1nc(COc2cccc(Cl)c2)oc1N1CCCC1,.,i,.,.,
Clc1ccc(-c2cc(C3CCNCC3)[nH]n2)cc1,.,i,38%*,i,
CC(C)CN1CCC(=O)N([C@H](CO)Cc2ccccc2)CC1,0.9,i,.,.,
COc1cccc(-n2c(CN3CCN(c4ccc(C)cc4)C(C)C3)nc3ccc([N+](=O)[O-])cc3c2=O)c1 (configuration not stated),.,i,.,.,
COc1ccc(-c2nc(=S)c3ccc4ccccc4c3[nH]2)cc1,20*,i,i,152%*,CHO-K1 ctr=-16;KCNQ1 sel pot=-48;KCNQ2 pot conf=23*;Kir21 spec=-31;KCNQ2 W236L pot=i
CCN(CC)S(=O)(=O)c1ccc(OC)c(NC(=S)Nc2cccc(C)c2C)c1,0.67,i,.,.,
COc1ccccc1/C=C(\NC(=O)c1ccccc1)C(=O)NCc1ccco1,0.73,i,i,i,
CN(CC(=O)Nc1cccc(F)c1)C(=O)c1ccc(COc2ccccc2)o1,.,i,.,.,
COc1ccccc1C1(O)C(=O)Nc2ccc(C)cc21 (configuration not stated),0.14,i,.,.,
CCC(NC(=S)NC1CCCCC1)c1ccc(C)cc1 (configuration not stated),22*,i,i,i,CHO-K1 ctr=-6;KCNQ1 sel pot=-15;KCNQ2 pot conf=71*;Kir21 spec=-46;KCNQ2 W236L pot=i
Cc1noc(C)c1S(=O)(=O)N(C)CC(=O)Nc1ccc(F)cc1,0.14,i,.,.,
Cc1ccc(O)c(Nc2nc(-c3ccccc3)nc3ccccc23)c1,0.61,i,.,.,
O=C(COC(=O)c1cnccn1)NCc1ccc2c(c1)OCO2,.,i,.,.,
COc1cc(C(=S)N2CCCCC2)ccc1OCC(=O)Nc1ccc(F)cc1,6*,i,i,i,CHO-K1 ctr=142*;KCNQ1 sel pot=27*;KCNQ2 pot conf=17*;Kir21 spec=-46;KCNQ2 W236L pot=i
Cc1cc(C)n(-c2ccc(C(=O)NCc3ccc4c(c3)OCO4)cc2)n1,0.49,i,.,.,
CC(C)CCNC(=O)C1CCN(S(=O)(=O)c2ccc(-n3cnnn3)cc2)CC1,.,i,.,.,
NC(=O)SCC(=O)Nc1ccc(Cl)cc1,6*,i,i,i,CHO-K1 ctr=-10;KCNQ1 sel pot=20*;KCNQ2 pot conf=20*;Kir21 spec=-40;KCNQ2 W236L pot=i
CCN(CCNCC(O)COCc1ccc(Cl)cc1)c1cccc(C)c1 (configuration not stated),.,i,36%*,i,
CCOc1cc(/C=C(\C#N)C(=O)NCc2cccnc2)ccc1O,0.41,i,.,.,
COc1ccc(C(=O)NNC(=O)CN2CCN(c3nc(-c4ccccc4)cs3)CC2)cc1,0.76,i,.,.,
CCc1ccc(C2C(C#N)=C(N)OC3=C2C(=O)CCC3)s1 (configuration not stated),1.3,i,.,.,
Cc1ccc2oc(C(=O)NCC3CCOCC3)c(C)c2c1,0.94,i,.,.,
